Laboratory results taken from PubChem BioAssay AID588343 (Broad Institute, 2011).
Out of some 1,200 compounds screened, about 650 (54%) were called active. Not shown: some 5% with an inconclusive outcome.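 Rule for the calls: active = signal-lowering curve whose fitted half-maximal concentration is at or below ten times the top valid dose tested; inconclusive = flat curve with 30 to 70% inhibition, or poor fit; inactive = signal increase, flat within 30%, or potency beyond limit.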 The set was probably picked from earlier hits. Not all results are given here. Results with a measured potency or affinity are listed apart.

Experiment: EBV LMP1 TES2 canonical NF-kB signalling blockers – cell-based, HEK293, luciferase, cherry-pick, dose response (AID 588343)
Conditions: HEK293 LMP1 TES2 NF-kB luciferase reporter, 16 h; series mostly up to 35 µM

outcome, inactive:
O=C1N[C@@H](Cc2c[nH]c3ccccc23)COC(=O)[C@H](Cc2ccc(F)cc2)C/C=C\C[C@H]1CC(=O)N(CCO)Cc1ccccc1
Cc1sc2nc(SCC(=O)OC(C)C)n(C)c(=O)c2c1C
CCCCCn1c(N2CCOCC2)nc2c1c(=O)n(CC(N)=O)c(=O)n2C
COc1cc2c(CCNC(C)=O)c[nH]c2cc1Cl
CC(C)OCCCNC(=O)C1CCC(CNS(=O)(=O)c2ccccc2)CC1 (centres undefined)
O=S(=O)(NC1c2cccc3cccc(c23)C1Sc1ncccn1)c1ccccc1 (centres undefined)
COc1ccc(C(=O)NCCNc2nc3cc(C)c(C)cc3cc2C)cc1
Cc1onc(-c2ccccc2)c1C(=O)NC(=S)NNC(=O)c1ccc(O)cc1O
CCC(C)(C)NC(=O)C(c1ccc(F)cc1)N(CCOC)C(=O)CCC(=O)Nc1nccs1 (centres undefined)
COc1cccc(C(=O)OCn2nnc3ccccc3c2=O)c1OC
O=C(O)c1ccc(C=NN=C2c3ccccc3-c3ccccc32)cc1
O=C(N/N=C/c1cccnc1)c1cc(-c2cccs2)nc2ccccc12
CNC(=S)Nc1ccc2nc(C)c(C)nc2c1
O=C1CC(c2cccs2)Cc2nc(NC(=O)C3CC3)ncc21 (centres undefined)
CC(C)[C@H](N[C@@H](C)c1ccccc1)c1c(O)ccc2ccccc12
CCn1c(SC(C)C)nnc1-c1c[nH]c2ccccc12
COc1ccccc1-n1c(-c2ccccc2)n[nH]c1=S
CC(=O)c1cc(C(=O)Nc2ccc(C(=O)O)cc2)oc1C
COc1ccc(-c2nc(CN3CCC(C(=O)N4CCOCC4)CC3)c(C)o2)cc1C
COc1ccc(-n2cnc3c(cnn3CCC#N)c2=N)cc1
O=C(N/C(=C/c1ccc(Br)cc1)C(=O)N1CCOCC1)c1ccc(Br)o1
CCN(CC(=O)NCc1ccc(F)cc1)CC(=O)Nc1cc(S(=O)(=O)N(C)C)ccc1C
O=C(Nc1cc(Cl)ccc1Cl)C1Cc2ccccc2O/C1=N\O (centres undefined)
COc1ccc(CNC(=O)N2[C@H]3CC[C@@H]2C=C(c2ccc(F)cc2OCc2ccccc2)C3)cc1OC
Cc1cccc(Cn2nc(-n3cccc3)c3c(C)cc(C)nc32)c1
Clc1cccc(CN2CCCCCC2)c1
CN1CCc2cccc3c2C1Cc1ccc(O)c(O)c1-3 (centres undefined)
CCOc1ccccc1C(=O)NC1CC2CCCC(C1)N2Cc1nnnn1Cc1ccco1 (centres undefined)
COc1ccc(OC)c(NC(=O)COC(=O)COc2ccc(Nc3ccccc3)cc2)c1
COc1ccccc1NC(=O)C(=O)N/N=C(\C)CC(=O)Nc1ccccc1C(F)(F)F
S=C(NN=C1C2CC3CC(C2)CC1C3)Nc1ccccc1
CC(=O)Nc1ccc(S(=O)(=O)N2CCCC2)cc1
COc1ccc(S(=O)(=O)N2CCCCCC2)cc1C(=O)OCc1cccc(OC)c1OC
COC(=O)c1cc2n(n1)CCN(Cc1ccccc1Cl)C2=O
COC(=O)CCCC[C@@H]1SC[C@@H](NC(=O)OC)[C@@H]1NC(=O)OC
N#CCCn1cc(C(=O)Nc2ccccn2)c(-c2ccccc2)n1
C/C(=N\Nc1ccc(C(F)(F)F)cc1[N+](=O)[O-])C(C)C
CN(CC(=O)Nc1cccnc1)S(=O)(=O)c1ccc(Br)cc1
COc1ccc(S(=O)(=O)N2CCOCC2)cc1NC(=O)COC(=O)CCS(=O)(=O)c1ccc(C)cc1
N#CCN(N=Nc1ccccc1)c1ccccc1
COc1cccc(C2=CC(=O)C[C@H](c3ccc4c(c3)OCO4)C2)c1
CCOC(=O)C1CCN(S(=O)(=O)Cc2ccccc2)C1=O (centres undefined)
COc1cc(C2NC(=O)NC(C)=C2C(=O)OC2CCCC(C)C2)cc(Br)c1O (centres undefined)
Cc1cc(N2CCCC2=O)cc(C)c1S(=O)(=O)Nc1c(C)nn(C)c1C
N#CC1=C(N)OC2=C(C(=O)CCC2)C12C(=O)N1CCCc3cccc2c31 (centres undefined)
O=C1CCc2cc(OCCCCc3nnnn3C3CCCCC3)ccc2N1
CN(C)S(=O)(=O)c1cccc(NC(=O)c2n[nH]c(=O)c3ccccc23)c1
Cc1cc(C)nc(SCC(=O)OCN2C(=O)c3ccccc3C2=O)n1
Cc1cc(N=Cc2c(O)ccc3cc(Br)ccc23)no1
Cc1cc2ccccc2n1CCNC(=O)COc1ccc2ccccc2c1
CCOc1ccc(N(C(C)C(=O)N2CCCCCC2)S(C)(=O)=O)cc1 (centres undefined)
CCOc1cccc(CNc2nnnn2C)c1
CCOc1ccc(S(=O)(=O)N2CCC(C(=O)NCCc3ccc(S(N)(=O)=O)cc3)CC2)cc1
COc1ccccc1/C=C/C(=O)c1ccc(Cl)cc1
CCn1c(NC(=O)c2ccc(C)cc2)c2ccccc2nc1=O
COc1ccc(NC(=O)c2cc3c(CO)cnc(C)c3oc2=Nc2cccc(F)c2)c(OC)c1
Brc1ccc(-c2csc(N3CCCCCC3)n2)cc1
C=CCn1c(SCc2ccc3nonc3c2)nnc1-c1cccs1
Oc1ccccc1C=NN=Cc1c(O)ccc2ccccc12
COc1cccc(/C=N\NC(=O)c2ccc(C)nc2)c1
COc1cc(C2CC(=O)N3CN(Cc4ccccc4)CSC3=C2C#N)ccc1OCc1ccccc1 (centres undefined)
Cc1cc(C)c(S(=O)(=O)N2CCN(C(=O)c3ccccc3OCc3c(C)noc3C)CC2)c(C)c1
COc1cc(OC)cc(C(=O)N[C@H](C(=O)OCC(=O)c2ccc(C)c([N+](=O)[O-])c2)C(C)C)c1
COCCn1c(SCC(=O)N2CCc3ccccc32)nc2c(c1=O)SC(C)C2 (centres undefined)
COCCNC(=O)C1CCC(CNS(=O)(=O)c2ccccc2)CC1 (centres undefined)
COc1ccc(N2C3=[N+](CC2(C)O)c2ccccc2CC3)cc1 (centres undefined)
CC(CCc1ccco1)N(C)S(=O)(=O)c1csc(C(N)=O)c1 (centres undefined)
CCc1nnc(NC(=O)c2cc(S(=O)(=O)N3CCN(CC)CC3)ccc2Cl)s1
Cc1nn(CCCC(=O)Nc2cccnc2Cl)c(C)c1[N+](=O)[O-]
Cc1ccc(N2C(=O)c3ccccc3C2Nc2cccnc2)nc1 (centres undefined)
COC(=O)C1=NNC(C(=O)OC)C1c1ccccc1 (centres undefined)
CCOC(=O)C1=C(C)N(C)C(=O)NC1c1ccccc1OC (centres undefined)
CCCN(CC1CC1)c1nc(C)nc(Nc2c(Cl)cc(Cl)cc2Cl)c1Cl
CC1CCC(NC(=O)CC2Oc3ccccc3NC2=O)CC1 (centres undefined)
